What all share (conditions): concentration: 10 µM; 24 h
Test [1] concerns HCC1569. The test is described as follows: cell number relative to DMSO (% of DMSO); higher = more cells (less growth inhibition / toxicity). In a few lines: (§1)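 Cells were seeded at 800 per well in 384-well plates with RPMI containing 10% FBS; both HCC1569 and TDF lines were used. Compounds were added at 10 µM for 24 h at 37 °C, in triplicate, before fixation in 3.7% formaldehyde and staining with a rabbit anti-H1.0 antibody, an AlexaFluor 647 secondary and DAPI. H1.0 nuclear intensity or cell number is reported as percent of the plate control using the median of replicates, and HCC1569 values were smoothed for positional effects.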

For test [2], the system named is TDF. The test is described as above. An outline of the steps:
as §1

Test [3] deals with TDF. The test can be described thus: H1.0 immunofluorescence intensity relative to DMSO (% of DMSO); higher = stronger H1.0 induction, active = 120 or more. An outline of the steps:
as §1

Test [4] deals with HCC1569. The test is described as follows: H1.0 immunofluorescence intensity relative to DMSO (% of DMSO); higher = stronger H1.0 induction, active = 140 or more. An outline of the steps: as §1

“And” between values parts separate entries of the source, which are not always exact repeats. Equal values may be shown once. ± gives the standard deviation of the averaged measurements.
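Throughout, for H1.0 immunofluorescence intensity relative to DMSO: TDF is a line of transformed human dermal fibroblasts of mesenchymal origin.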
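Throughout, for cell number relative to DMSO: TDF denotes transformed human dermal fibroblasts of mesenchymal origin.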

`COc1cc(Oc2ccnc3cc(OC)c(OC)cc23)ccc1NC(=O)NC(C)c1nccs1` (configuration not stated): the cell number in the test on HCC1569 [1] worked out at 68.5; with TDF [2], 47. For the same compound, the H1.0 immunofluorescence intensity in the test with TDF [3] is 99.9 (inactive); in the test with HCC1569 [4], 124 (inactive).
In the same order, the values of `COc1cc(C2Oc3cc(C4Oc5cc(O)cc(O)c5C(=O)C4O)ccc3OC2CO)ccc1O` (configuration not stated) [Silybine] are 100, 103, 95.9 (inactive) and 90.2 (inactive).
For the compound `CCCCCC=CCC(O)C=CC=CCC=CCCCC(=O)O` (configuration not stated), the cell number with HCC1569 [1] is 105 and 98; in the test with TDF [2], 95.5 and 90.4. Also, the H1.0 immunofluorescence intensity in the test on TDF [3] was 92.5 (inactive) and 96.7 (inactive); in the test with HCC1569 [4] it was 98.4 (inactive) and 99.8 (inactive).
Consider `O=C(O)CN(CCN(CC(=O)O)CC(=O)O)CCN(CC(=O)O)CC(=O)O` [Diethylenetriaminepentaacetic acid], for which the values for the cell number in the test with HCC1569 [1] and in the test with TDF [2] were 95.4 and 104, respectively. In addition, the H1.0 immunofluorescence intensity is 95.1 (inactive) in the test with TDF [3] and 94.6 (inactive) in the test with HCC1569 [4].
`Cl.Nc1nc2ccc(OC(F)(F)F)cc2s1` [Riluzole.HCl]: the cell number in the test with HCC1569 [1] stood at 101; in the test with TDF [2], 89.9. Further, the H1.0 immunofluorescence intensity in the test with TDF [3] was 96.2 (inactive); in the test with HCC1569 [4], 94.8 (inactive).
Taken in the same sequence, the figures for `O=C(O)Cc1nn(Cc2nc3cc(C(F)(F)F)ccc3s2)c(=O)c2ccccc12` were 98.1, 90.1, 93.4 (inactive) and 97.7 (inactive).
In the same order, the values of `Cn1c(NCCN(CCO)CCCc2ccc([N+](=O)[O-])cc2)cc(=O)n(C)c1=O` [Nifekalant] are 101, 99.4, 96.3 (inactive) and 100 (inactive).
For `O=C(O)CCCC=CCC1C(O)CC(O)C1C=CC(O)COc1cccc(C(F)(F)F)c1` (configuration not stated) [Fluprostenol], the cell number is 100 with HCC1569 [1] and 96 in the test on TDF [2]. Besides, the figures for the H1.0 immunofluorescence intensity in the test on TDF [3] and in the test on HCC1569 [4] were 92.2 (inactive) and 97.4 (inactive), respectively.
Taken in the same sequence, the figures for `O=C([O-])Cc1ccccc1Nc1c(Cl)cccc1Cl.[Na+]` [Diclofenac sodium] were 109, 97.8, 99.1 (inactive) and 89.9 (inactive).
Taken in the same sequence, the figures for `CC(N)(COP(=O)(O)O)C(=O)O` (configuration not stated) [2-methyl-O-phosphonoserine] were 97.7, 102, 96 (inactive) and 102 (inactive).
Consider `COc1cc2ncnc(Nc3ccc(OCc4ccccc4)cc3)c2cc1OC` [EGFR/ErbB-2 Inhibitor], for which the cell number in the test with HCC1569 [1] is 88.7; in the test with TDF [2], 92.5. In addition, the values for the H1.0 immunofluorescence intensity in the test on TDF [3] and in the test with HCC1569 [4] were 103 (inactive) and 121 (inactive), respectively.
Taken in the same sequence, the figures for `O=c1cc(-c2ccc(O)c(O)c2)oc2cc(O)cc(O)c12` [Luteolin] were 74.6 ± 15, 62.6 ± 57, 124 (active) and 120 (inactive).
Regarding `CC(O)C1C(=O)N2C(C(=O)O)=C(SCCN=CN)CC12` (configuration not stated) [Imipenem], the values for the cell number with HCC1569 [1] and with TDF [2] were 111 and 109, respectively. Also, the H1.0 immunofluorescence intensity in the test with TDF [3] is 97.1 (inactive); in the test with HCC1569 [4] it was 102 (inactive).
In the same order, the values of `CCCCCCCCCCCC=CCCCCC(=O)O` [6(Z)-Octadecenoic acid] are 100, 99.9, 101 (inactive) and 97.5 (inactive).
Taken in the same sequence, the figures for `Cc1cc2c(s1)=Nc1ccccc1NC=2N1CCN(C)CC1` [Olanzapine] were 106, 99.4, 92.2 (inactive) and 95.6 (inactive).
In the same order, the values of `c1cc(-c2sc(-c3ccncc3)c(-c3ccncc3)c2-c2ccncc2)ccn1` [4-[3,4,5-tri(4-pyridinyl)-2-thienyl]pyridine] are 98.5, 95.1, 98 (inactive) and 98.9 (inactive).
For the compound `Cl.O.O=C(O)CN(CCN(CC(=O)O)Cc1ccccc1O)Cc1ccccc1O`, the figures for the cell number in the test with HCC1569 [1] and in the test with TDF [2] were 105 and 98.8, respectively. For the same compound, the H1.0 immunofluorescence intensity was 108 (inactive) in the test on TDF [3] and 90.1 (inactive) with HCC1569 [4].
Taken in the same sequence, the figures for `CC1CCN=C(N)S1.Cl` (racemic) were 98.5, 103, 108 (inactive) and 100 (inactive).
In the same order, the values of `CC(C=Cc1cccc(Oc2ccc(F)cc2)c1)N(O)C(N)=O` (configuration not stated) are 102, 101, 102 (inactive) and 89.2 (inactive).
In the same order, the values of `Br.COc1ccccc1N1CCN(CCCCN2C(=O)c3ccccc3C2=O)CC1` [NAN-190 hydrobromide] are 104, 102, 90.9 (inactive) and 100 (inactive).
Take `C=C(C)C1CC=C(C(=O)O)CC1` (configuration not stated) [Perillic acid]: the values for the cell number in the test on HCC1569 [1] and in the test with TDF [2] were 102 and 98.7, respectively. In addition, the H1.0 immunofluorescence intensity in the test with TDF [3] was 96.4 (inactive); in the test on HCC1569 [4] it was 92.9 (inactive).
For `O=Cc1c2[nH]c3ccccc3c2cc2[nH]c3ccccc3c12` [6-Formylindolo [3,2-B] carbazole], the cell number is 101 in the test with HCC1569 [1] and 99 in the test with TDF [2]. Besides, the H1.0 immunofluorescence intensity in the test with TDF [3] was 91.4 (inactive); in the test on HCC1569 [4], 100 (inactive).
Taken in the same sequence, the figures for `COc1cc(C(=O)OC2CC(C)=CCCC(C)=CC(O)C2C(C)C)ccc1O` (configuration not stated) [Tschimganidin] were 102, 101, 96.2 (inactive) and 86.8 (inactive).

The record behind these values is the supplement of paper PMC7156485.
